# Where a name gives a salt, the structure may show the parent alone. ± gives the standard deviation or the standard deviation of the averaged measurements.
# Key:
# Settings in all cases: 25 µM; exposure: 24-48 hpf
# [1] = tested on: Danio rerio Tg(wt1b:EGFP) embryo, pronephros; test: glomerular separation, fold change vs DMSO control; higher = glomeruli further apart (abnormal)
# Summary of the method: (§1)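 Dechorionated Tg(wt1b:EGFP) zebrafish embryos were kept from 24 to 48 hpf at 28.5°C in HEPES-buffered E3 containing 0.003% PTU, 0.5% DMSO and 25 μM compound. The pronephroi were then imaged from the dorsal side in agarose-filled 96-well plates at 470 nm with 10 z-slices, and 16 reference points were placed by hand on maximum projections in Fiji so that a macro could calculate distances and angles. Values lying more than 2 SD from the mean of a feature were discarded. Every feature is given as a fold change against the mean of DMSO-treated embryos from the same day.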
# [2] = tested on: Danio rerio Tg(wt1b:EGFP) embryo, pronephros; test: glomerular width (mean of left and right), fold change vs DMSO control; higher = wider glomerulus
# Summary of the method: as §1
# [3] = tested on: Danio rerio Tg(wt1b:EGFP) embryo, pronephros; test: pronephric angle neck segment to proximal convoluted tubule (mean of left and right), fold change vs DMSO control; higher = larger pronephric angle
# Summary of the method: as §1
# [4] = tested on: Danio rerio Tg(wt1b:EGFP) embryo, pronephros; test: fraction of imaged embryos annotated as normal kidney; higher = less nephrotoxic; extreme values may be limits of the assay
# Summary of the method: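 Dechorionated Tg(wt1b:EGFP) zebrafish embryos were exposed in 12-well plates to 25 μM compound in 0.5% DMSO, 5 mM HEPES-buffered E3 with 0.003% PTU, from 24 to 48 hpf at 28.5°C. Tricaine-anaesthetised larvae were oriented dorsally in agarose-filled 96-well plates, and pronephroi were imaged by widefield fluorescence (470 nm, 10 z-slices). Each embryo was manually annotated from maximum projections. The read-out is the fraction of embryos per treatment assigned to the normal-kidney category.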
SMILES,glomerular separation [1],glomerular width [2],pronephric angle neck segment [3],fraction of imaged embryos annotated as normal kidney [4]
NC(=O)C(c1ccccc1)(c1ccccc1)[C@@H]1CCN(CCc2ccc3c(c2)CCO3)C1 [Darifenacin hydrobromide],0.963 ± 0.39,1.09 ± 0.019,1 ± 0.029,–
COc1c(N2C[C@@H]3CCCN[C@@H]3C2)c(F)cc2c(=O)c(C(=O)O)cn(C3CC3)c12 [Moxifloxacin],0.919 ± 0.39,0.971 ± 0.024,0.998 ± 0.029,0.909
CC(=O)CCCCn1c(=O)c2c(ncn2C)n(C)c1=O [Pentoxifylline],0.678 ± 0.2,0.971 ± 0.032,0.752 ± 0.033,0.583
CC(C)c1ccc2oc3nc(N)c(C(=O)O)cc3c(=O)c2c1 [Amlexanox],1.84 ± 0.69,1.04 ± 0.036,0.955 ± 0.017,–
O=C(OCCOCCO)c1ccccc1Nc1cccc(C(F)(F)F)c1 [Etofenamate],3.04 ± 0.95,0.684 ± 0.026,1.75 ± 0.018,0
CCCCC(O)c1ccccc1 (configuration not stated) [Fenipentol],1.17 ± 0.29,0.993 ± 0.03,0.967 ± 0.017,0.833
CC=CC1=C(C(=O)O)N2C(=O)[C@@H](NC(=O)[C@H](N)c3ccc(O)cc3)[C@H]2SC1 [Cefprozil],0.967 ± 0.4,1.086 ± 0.0056,0.965 ± 0.061,0.917
"Cc1c(O)c(=O)n(-c2ccccc2)n1C [Antipyrine, 4-hydroxy]",1.2 ± 0.38,0.951 ± 0.064,1.03 ± 0.028,0.583
C[C@H]1[C@H](NC(=O)/C(=N\OC(C)(C)C(=O)O)c2csc(N)n2)C(=O)N1S(=O)(=O)O [Aztreonam],0.857 ± 0.2,1.143 ± 0.0015,0.9634 ± 0.0095,0.917
CN1[C@@H]2CC[C@H]1C[C@@H](OC(c1ccccc1)c1ccccc1)C2 [Benztropine mesylate],0.821 ± 0.18,1 ± 0.025,1.04 ± 0.011,0.833
CCC(C)(C)C(=O)O[C@H]1C[C@@H](C)C=C2C=C[C@H](C)[C@H](CC[C@@H]3C[C@@H](O)CC(=O)O3)[C@H]21 [Simvastatin],4.7 ± 1.8,0.658 ± 0.034,1.8 ± 0.065,–
OC(CCN1CCCCC1)(c1ccccc1)c1ccccc1 [Pridinol methanesulfonate salt],0.797 ± 0.22,1.02 ± 0.06,0.986 ± 0.089,1
C[C@]12C=CC(=O)C=C1CC[C@H]1[C@@H]3C[C@@H](O)[C@](O)(C(=O)CO)[C@@]3(C)C[C@H](O)[C@@]12F [Triamcinolone],1.19 ± 0.58,1.23 ± 0.034,1.119 ± 0.0058,0.75
COc1ccc2[nH]c([S+]([O-])Cc3ncc(C)c(OC)c3C)nc2n1 (configuration not stated) [Tenatoprazole],1.61 ± 0.86,0.93 ± 0.064,1.17 ± 0.069,0.917
CCN(CC)CCNC(=O)c1cc(Cl)c(N)cc1OC [Metoclopramide monohydrochloride],0.868 ± 0.25,0.962 ± 0.015,0.944 ± 0.032,0.833
CC(C)CN(C[C@@H](O)[C@H](Cc1ccccc1)NC(=O)O[C@H]1CO[C@H]2OCC[C@H]21)S(=O)(=O)c1ccc(N)cc1 [Darunavir],1.16 ± 0.42,0.976 ± 0.018,0.9599 ± 0.0035,–
COc1ccc(CCN(C)CCCC(C#N)(c2ccc(OC)c(OC)c2)C(C)C)cc1OC (configuration not stated) [Verapamil hydrochloride],1.1 ± 0.41,0.995 ± 0.019,1.075 ± 0.0043,–
CC=CC(=O)N(CC)c1ccccc1C [Crotamiton],0.867 ± 0.16,0.96 ± 0.038,1 ± 0.019,1
CCOC(=O)N1CCC(=C2c3ccc(Cl)cc3CCc3cccnc32)CC1 [Loratadine],1.4 ± 0.98,0.989 ± 0.055,1.1 ± 0.021,–

SMILES,glomerular separation [1],glomerular width [2],pronephric angle neck segment [3],fraction of imaged embryos annotated as normal kidney [4]
CCCCOc1ccc(OCCCN2CCOCC2)cc1 [Pramoxine hydrochloride],0.962 ± 0.26,0.951 ± 0.025,0.993 ± 0.033,0.917
CC(=O)O[C@]1(C(C)=O)CC[C@H]2[C@@H]3C=C(C)C4=CC(=O)CC[C@@H]4[C@H]3CC[C@@]21C [Nomegestrol acetate],1.02 ± 0.29,0.953 ± 0.054,1.131 ± 0.0084,0.909
N[C@@H](C(=O)N[C@@H]1C(=O)N2C(C(=O)O)=C(Cl)CS[C@H]12)c1ccccc1 [Cefaclor hydrate],1 ± 0.21,0.95 ± 0.093,1.01 ± 0.028,0.833
CC(=O)Nc1ccc(OCC(O)CNC(C)C)cc1 (configuration not stated) [Practolol],1.01 ± 0.36,0.986 ± 0.081,1.02 ± 0.051,0.833
Cc1cc(=O)n(-c2ccccc2)n1C [Antipyrine],1 ± 0.28,0.98 ± 0.024,1 ± 0.043,0.667
CC(=O)N[C@@H](CC(C)C)C(=O)O [N-Acetyl-L-leucine],1.02 ± 0.21,1.075 ± 0.0078,0.993 ± 0.013,0.917
CCN1CCCC1CNC(=O)c1cc(S(N)(=O)=O)ccc1OC (configuration not stated) [Sulpiride],1.08 ± 0.28,1.02 ± 0.023,0.983 ± 0.032,0.75
C[C@@](Cc1ccc(O)c(O)c1)(NN)C(=O)O [Carbidopa],1.24 ± 0.38,1.0027 ± 0.00014,1.047 ± 0.0029,0.833
CCCNC(C)C(=O)Nc1ccccc1C (configuration not stated) [Prilocaine hydrochloride],1.28 ± 1.1,0.947 ± 0.032,1.02 ± 0.081,0.75
CC1(C)[C@H](C(=O)O)N2C(=O)C[C@H]2S1(=O)=O [Sulbactam],0.653 ± 0.18,1.07 ± 0.04,0.952 ± 0.039,–
CC(=O)O[C@H]1C[C@@]2(C)[C@@H](C[C@@H](O)[C@H]3[C@@]4(C)CC[C@@H](O)[C@@H](C)[C@@H]4CC[C@@]32C)/C1=C(\CCC=C(C)C)C(=O)O [Fusidic acid sodium salt],0.853 ± 0.16,1.06 ± 0.025,1.02 ± 0.014,1
COC(=O)Nc1nc2cc(C(=O)c3ccccc3)ccc2[nH]1 [Mebendazole],4.75 ± 1.7,0.552 ± 0.014,1.91 ± 0.057,0
CCOc1ccc2nc(S(N)(=O)=O)sc2c1 [Ethoxzolamide],2.05 ± 1.5,1.08 ± 0.0034,1.2306 ± 0.00079,–
CCn1cc(C(=O)O)c(=O)c2cc(F)c(N3CCNCC3)nc21 [Enoxacin],0.719 ± 0.29,0.9596 ± 0.0034,1.06 ± 0.017,0.727
CC(C(=O)O)c1cccc(C(=O)c2ccccc2)c1 (configuration not stated) [Ketoprofen],1.58 ± 0.77,0.83 ± 0.037,1.1 ± 0.028,–
Clc1ccc2c(c1)CCc1cccnc1C2=C1CCNCC1 [Desloratadine],0.811 ± 0.28,0.94 ± 0.011,1.06 ± 0.044,0.917
CN(C)c1nc(N(C)C)nc(N(C)C)n1 [Altretamine],0.998 ± 0.46,0.923 ± 0.011,1.06 ± 0.062,0.917
CN(C)CCCN1c2ccccc2Sc2ccc(C(F)(F)F)cc21 [Triflupromazine hydrochloride],0.863 ± 0.37,1.033 ± 0.0067,0.954 ± 0.014,–
O=C(c1ccc(F)cc1)C1CCN(CCn2c(=O)[nH]c3ccccc3c2=O)CC1 [Ketanserin tartrate hydrate],0.846 ± 0.25,0.939 ± 0.021,1.03 ± 0.046,0.833

SMILES,glomerular separation [1],glomerular width [2],pronephric angle neck segment [3],fraction of imaged embryos annotated as normal kidney [4]
N[C@@H](Cc1cc(I)c(Oc2ccc(O)c(I)c2)c(I)c1)C(=O)O [Liothyronine],0.912 ± 0.45,0.9338 ± 0.0093,1.01 ± 0.018,–
C[C@@H]1C[C@H]2[C@@H]3C[C@H](F)C4=CC(=O)C=C[C@]4(C)[C@@]3(F)[C@@H](O)C[C@]2(C)[C@@]1(O)C(=O)COC(=O)C(C)(C)C [Flumethasone pivalate],1.2 ± 0.37,1.04 ± 0.015,0.989 ± 0.0085,0.25
CN(C)CCOC(=O)COc1ccc(Cl)cc1 [Meclofenoxate hydrochloride],1.19 ± 0.36,1.02 ± 0.049,1.05 ± 0.057,0.667
Cc1ccccc1N1C(=O)c2cc(S(N)(=O)=O)c(Cl)cc2NC1C (configuration not stated) [Metolazone],0.86 ± 0.34,1 ± 0.062,1.03 ± 0.016,0.917
CNCCC(Oc1ccc(C(F)(F)F)cc1)c1ccccc1 (configuration not stated) [Fluoxetine hydrochloride],1.23 ± 0.69,0.903 ± 0.041,1.04 ± 0.054,0.583
CCN(CCCCOC(=O)c1ccc(OC)c(OC)c1)C(C)Cc1ccc(OC)cc1 (configuration not stated) [Mebeverine hydrochloride],0.925 ± 0.3,0.986 ± 0.044,0.965 ± 0.017,0.833
CCOC(=O)Nc1ccc2c(c1)N(C(=O)CCN1CCOCC1)c1ccccc1S2 [Moricizine hydrochloride],0.635 ± 0.18,1.04 ± 0.013,0.993 ± 0.055,0.833
CCCCC1C(=O)N(c2ccccc2)N(c2ccc(O)cc2)C1=O (configuration not stated) [Oxyphenbutazone],1.27 ± 0.44,0.983 ± 0.027,0.998 ± 0.06,1
CC[C@H]1OC(=O)[C@H](C)[C@@H](O[C@H]2C[C@@](C)(OC)[C@@H](O)[C@H](C)O2)[C@H](C)[C@@H](O[C@@H]2O[C@H](C)C[C@H](N(C)C)[C@H]2O)[C@](C)(OC)C[C@@H](C)C(=O)[C@H](C)[C@@H](O)[C@]1(C)O [Clarithromycin],0.802 ± 0.28,0.909 ± 0.043,1.06 ± 0.039,1
CCCOc1ccc(C(=O)OCCN(CC)CC)cc1N [Proparacaine hydrochloride],0.768 ± 0.39,0.93 ± 0.052,0.998 ± 0.041,0.833
CC/C(=C(\c1ccccc1)c1ccc(OCCN(C)C)cc1)c1ccccc1 [Tamoxifen citrate],0.968 ± 0.33,0.977 ± 0.019,1.02 ± 0.045,0.833
CNC1(C)C2CCC(C2)C1(C)C (configuration not stated) [Mecamylamine hydrochloride],1.09 ± 0.32,0.973 ± 0.089,1.07 ± 0.074,0.833
CC1(C)S[C@@H]2[C@H](NC(=O)[C@H](C(=O)O)c3ccsc3)C(=O)N2[C@H]1C(=O)O [Ticarcillin sodium],0.953 ± 0.36,1.01 ± 0.048,1.006 ± 0.0094,0.8
CC(C)[C@H]1CC[C@H](C(=O)N[C@H](Cc2ccccc2)C(=O)O)CC1 [Nateglinide],0.985 ± 0.37,1.04 ± 0.024,1.08 ± 0.024,1
CCN1CC(CCN2CCOCC2)C(c2ccccc2)(c2ccccc2)C1=O (configuration not stated) [Doxapram hydrochloride],0.953 ± 0.32,0.981 ± 0.0026,0.9542 ± 0.0079,0.833
CC[N+](C)(CC)CCOC(=O)C1c2ccccc2Oc2ccccc21 [Methantheline bromide],0.979 ± 0.45,0.996 ± 0.029,1.045 ± 0.0066,0.917
Cc1cccc(CN2CCN(C(c3ccccc3)c3ccc(Cl)cc3)CC2)c1 (configuration not stated) [Meclozine dihydrochloride],1.25 ± 0.33,0.93 ± 0.015,1.03 ± 0.073,0.417
CC(N)CCCC(C)(C)O (configuration not stated) [Heptaminol hydrochloride],1.19 ± 0.48,1 ± 0.044,0.971 ± 0.023,0.75
CCOC(=O)O[C@]1(C(=O)OCCl)CC[C@H]2[C@@H]3CCC4=CC(=O)C=C[C@]4(C)[C@H]3[C@@H](O)C[C@@]21C [Loteprednol etabonate],1.27 ± 0.56,0.884 ± 0.029,1.09 ± 0.042,0.833
